An excerpt weighted towards active compounds, which were near 2.4% of everything screened.
ANO1 activ: TMEM16A chloride channel activators or potentiators, primary screen, cell-based, HTS | Anoctamin-1 (Mus musculus), Q8BHY3 | HEK293 TMEM16A/YFP-H148Q/I152L, iodide quench fluorescence; hits give low values | B-score at 10 µM | hit rate 0.3% among 340,000 | AID 623877, 2012;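 active = fluorescence-ratio B-score plate-corrected deviation score at least 3 library SD below zero, with starting fluorescence score within 5 deviations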;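 also: channel opened by trigger with iodide after compound preincubation; score built on the fluorescence ratio of max minus min over baseline; more negative score means more quench and so TMEM16A activation or potentiation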
CHT PAM: CHT positive allosteric modulators, primary screen, cell-based, membrane potential dye, choline EC20; B-score at 10 µM; High affinity choline transporter 1 (Homo sapiens), Q9GZV3; hit rate 0.49% among 310,000; CHT-expressing cells; hits give high values; LV-AA mutant CHT in HEK293 cells; AID 488977, 2010;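 active = initial fluorescence not abnormally high and integrated response B-score, plate-corrected, over 3 SD above library mean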
Target sequence (Q9GZV3 whole entry, looked up): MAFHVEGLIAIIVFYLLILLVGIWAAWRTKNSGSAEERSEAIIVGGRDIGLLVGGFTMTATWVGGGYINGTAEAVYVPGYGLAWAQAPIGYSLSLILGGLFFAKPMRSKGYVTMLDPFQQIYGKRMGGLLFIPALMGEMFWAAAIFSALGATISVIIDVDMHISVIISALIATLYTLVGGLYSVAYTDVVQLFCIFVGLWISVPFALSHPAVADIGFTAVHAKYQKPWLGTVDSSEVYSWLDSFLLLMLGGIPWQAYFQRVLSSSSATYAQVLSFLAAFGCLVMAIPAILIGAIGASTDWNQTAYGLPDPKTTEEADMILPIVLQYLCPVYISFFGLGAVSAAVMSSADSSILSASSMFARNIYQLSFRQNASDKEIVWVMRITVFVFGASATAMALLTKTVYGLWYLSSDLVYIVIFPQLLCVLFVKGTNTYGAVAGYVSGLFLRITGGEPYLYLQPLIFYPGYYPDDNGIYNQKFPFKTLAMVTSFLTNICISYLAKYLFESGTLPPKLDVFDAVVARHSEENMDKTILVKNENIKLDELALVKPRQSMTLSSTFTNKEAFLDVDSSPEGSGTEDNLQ
ANO1 block: TMEM16A chloride channel inhibitors, primary screen, cell-based, HTS; hit rate 1.2% among 310,000; normalized B-score (activity score, 25-100; higher = stronger inhibition) at 10 µM; Anoctamin-1 (Mus musculus), Q8BHY3; HEK293 TMEM16A/YFP iodide influx fluorescence, ionomycin;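 active = ratio plate-corrected score three or more library SD toward inhibition, starting fluorescence score within five deviations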;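 also: score derived from kinetic fluorescence span divided by baseline fluorescence per well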
CHT block: inhibitors of human choline transporter CHT | hit rate 0.86% among 310,000 | CHT-expressing cells, membrane potential dye, choline response; hits give low values | B-score at 10 µM;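 active = B-score over 3 SD under the library average, and starting fluorescence ratio not unusually high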;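 also: choline stimulus applied at its EC90 after an EC20 pre-addition; B-score computed on integrated fluorescence ratio after choline addition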
CHT activ conf: CHT activators, confirmation, cell-based, membrane potential dye, duplicate; activation, % at 10 µM; shares compounds with CHT PAM; hit rate 91% among 2,500; CHT-expressing cells, membrane potential dye fluorescence (FDSS); % of choline EC20–EC90 response window; HEK293 expressing CHT LV-AA mutant; choline added at its EC20; AID 504833, 2011;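 active = primary screen active, with duplicate mean activation above negative control mean plus 3 SD, cut at about 11% in these data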
HEK293 MP dye: membrane potential response in parental HEK293 cells, counter-screen for CHT activator project, cell-based, membrane potential dye | hit rate 62% among 2,500 | ratio readout change at 10 µM, hits read low | shares compounds with CHT PAM | AID 623908, 2012 | membrane potential dye fluorescence (FDSS); measured after EC20 choline addition;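 active = duplicate-averaged ratio beyond 3 SD from buffer wells, up or down, though filed actives are nearly all decreases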
Hits are given with their value; i = inactive; nt = no result given.

SMILES	ANO1 activ	CHT PAM	ANO1 block	CHT block	CHT activ conf	HEK293 MP dye
COc1cccc(NC(=O)CN2C(=O)NC(C)(C3CC3)C2=O)c1 (configuration not stated)	i	nt	nt	nt	nt	nt
CC[C@H](C)[C@@H](C(=O)NCCCCCCCCCCC(=O)N1CCN(C(=O)OC(C)(C)C)CC1)n1cc(CCCCN=C(NC(=O)OC(C)(C)C)NC(=O)OC(C)(C)C)nn1	nt	i	i	i	nt	nt
Fc1ccc(CN2CCN(c3ncnc4scc(-c5ccc(F)cc5)c34)CC2)cc1	i	i	i	i	nt	nt
Cc1ccc(C(=O)Cn2c(C)cc(C)c(C#N)c2=O)cc1	i	i	i	i	nt	nt
Cc1cc(C(=O)OCC(=O)Nc2c(F)cccc2F)c(C)n1-c1ccccc1	i	i	i	i	nt	nt
O=C(NCc1ccco1)C1CC(c2ccc(F)cc2)=NO1 (configuration not stated)	i	i	i	i	nt	nt
COc1c(N2C[C@@H]3CCCN[C@@H]3C2)c(F)cc2c(=O)c(C(=O)O)cn(C3CC3)c12	i	7.8	i	i	35	-42
O=C(Nc1ccc(Cl)cn1)c1cccnc1	i	i	i	i	nt	nt
CN(C)c1cc(NC(=O)CNC(C)(C)C)c2ccccc2n1	i	i	i	i	26.4	-54.9
CC(C)OC(=O)c1cc(C(=O)c2cc(F)ccc2O)coc1=N	i	i	i	i	nt	nt
CC(NC(=O)COC(=O)Cc1ccsc1)c1ccccc1 (configuration not stated)	i	6.38	i	i	i	i
Cc1ccc(CNC(=O)C2CC2c2ccccc2)cc1 (configuration not stated)	i	i	i	i	nt	nt
Cc1nnc(NCc2ccncc2)c2ccccc12	i	7.07	i	i	56.1	-46.4
COc1cc(-c2nc3ccccn3c2NCC2CCCO2)ccc1O (configuration not stated)	i	i	i	i	44	-47
CN(Cc1cccs1)C(=O)CSc1nc2ccccc2[nH]1	i	i	i	i	nt	nt
COc1ccc(/C=C(\NC(=O)c2ccccc2)C(=O)N2CCN(C)CC2)cc1	i	i	i	i	nt	nt
CCCCCCCCCCOC(=O)Cn1c(COc2cccc(C)c2)[n+](C)c2ccccc21	i	i	100	i	i	-41
O=C1c2cc([N+](=O)[O-])ccc2-c2ncccc21	i	6.97	i	i	62.8	-40.8
COc1ccc([C@@H]2CC=C(C(=O)O)[C@H](c3ccccc3)N2S(=O)(=O)c2ccccc2C)cc1	i	i	i	i	nt	nt
Cc1cccc(N(CC(=O)NC2CCCCC2)C(=O)Cn2nnc(-c3ccc(C)o3)n2)c1	i	i	i	i	nt	nt
CCOCCCn1c(-c2ccc(Cl)cc2)n[nH]c1=S	i	i	i	i	nt	nt
COC(=O)c1cn(CCOc2ccc(C)cc2)c2ccccc12	i	i	i	i	nt	nt
Cc1cc(Nc2ncc(Cl)cc2Cl)n(-c2ccccc2C)n1	i	8.8	i	i	42	i
CCC1CCCCN1CCCNC(=O)C1CCN(Cc2nc(-c3ccc(Cl)cc3)oc2C)CC1 (configuration not stated)	i	i	i	i	36	-30
O=C(NCc1cccnc1)c1ccc(COc2ccc3c(c2)CCC3)o1	i	i	i	i	nt	nt
SMILES	ANO1 activ	CHT PAM	ANO1 block	CHT block	CHT activ conf	HEK293 MP dye
Cn1c(=O)c2c(nc(SCCN3CCCCC3)n2C)n(C)c1=O	i	i	i	i	56	-72
COC(=O)C(NC(=O)C(CC(C)C)NC(=O)C1CCC(C)CC1)C(C)C (configuration not stated)	i	i	i	i	nt	nt
CCN1CCN(c2cc(N3CCN(C(=O)c4ccco4)CC3)c3c4c(onc24)-c2ccccc2C3=O)CC1	i	i	i	i	25	-52
Cc1ccnc(SCc2cn3c(C)cccc3n2)n1	i	7	i	i	27	-46
Clc1cnc(N/N=C/c2ccncc2)c(Cl)c1	i	i	i	i	37	-44
CCCCCC[N+](C)(C)CCSSCC[N+](C)(C)CCCCCC	i	i	i	i	38.0	-45.8

Screens deposited in PubChem by Johns Hopkins Ion Channel Center.
